PubChem BioAssay
Inconclusive results are not listed. Active and inactive are the calls of the source.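 Rule for the calls, unless noted: active = inhibition over a set limit, the all-compound mean plus 3 SD, in both replicate runs; inconclusive = over that limit in just one replicate run; inactive = at or under that limit in both runs.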

Assays:
[1] = molecular target: Pantothenate synthetase (Mycobacterium tuberculosis (strain ATCC 25618 / H37Rv)) (UniProt P9WIL5); assay: Coupled enzyme confirmation of inhibitors against recombinant Mtb PanC (AID 375; call rule not given here;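 note: 0% = full reaction with vehicle and 100% = no enzyme background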); details: coupled enzyme assay; at 10 µM, stronger effect = higher value
Sequence of Pantothenate synthetase (Mycobacterium tuberculosis (strain ATCC 25618 / H37Rv)) (P9WIL5 whole entry, looked up): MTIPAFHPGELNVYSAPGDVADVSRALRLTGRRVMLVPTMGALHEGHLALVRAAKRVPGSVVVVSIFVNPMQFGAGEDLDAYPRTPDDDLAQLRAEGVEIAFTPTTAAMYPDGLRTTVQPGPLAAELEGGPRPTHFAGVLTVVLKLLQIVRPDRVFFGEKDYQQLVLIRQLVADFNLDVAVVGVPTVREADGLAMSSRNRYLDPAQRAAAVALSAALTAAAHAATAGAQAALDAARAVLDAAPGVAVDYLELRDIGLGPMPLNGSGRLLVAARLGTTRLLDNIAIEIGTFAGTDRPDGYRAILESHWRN

[2] = Her2 expression decrease, cell viability multiplex – SKBR3 breast tumor cells, AlphaScreen, ATP viability, primary screen (AID 461;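 active = Her2 level under about 52% in both replicate screens, with viability over 70% of control, limit read from the data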;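 for Her2 level: lower value means less Her2 protein in the cells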;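 for viability: percent of carrier control wells set as 100% viability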); details: SKBR3 Her2 protein level, 18-24 h, measured here: SKBR3 viability, ATP luminescence, at 10 µM
[3] = molecular target: Receptor tyrosine-protein kinase erbB-2 (Homo sapiens) (UniProt P04626); assay: as above; details: 18-24 h, at 10 µM, stronger effect = lower value
Sequence of Receptor tyrosine-protein kinase erbB-2 (Homo sapiens) (P04626 whole entry, looked up): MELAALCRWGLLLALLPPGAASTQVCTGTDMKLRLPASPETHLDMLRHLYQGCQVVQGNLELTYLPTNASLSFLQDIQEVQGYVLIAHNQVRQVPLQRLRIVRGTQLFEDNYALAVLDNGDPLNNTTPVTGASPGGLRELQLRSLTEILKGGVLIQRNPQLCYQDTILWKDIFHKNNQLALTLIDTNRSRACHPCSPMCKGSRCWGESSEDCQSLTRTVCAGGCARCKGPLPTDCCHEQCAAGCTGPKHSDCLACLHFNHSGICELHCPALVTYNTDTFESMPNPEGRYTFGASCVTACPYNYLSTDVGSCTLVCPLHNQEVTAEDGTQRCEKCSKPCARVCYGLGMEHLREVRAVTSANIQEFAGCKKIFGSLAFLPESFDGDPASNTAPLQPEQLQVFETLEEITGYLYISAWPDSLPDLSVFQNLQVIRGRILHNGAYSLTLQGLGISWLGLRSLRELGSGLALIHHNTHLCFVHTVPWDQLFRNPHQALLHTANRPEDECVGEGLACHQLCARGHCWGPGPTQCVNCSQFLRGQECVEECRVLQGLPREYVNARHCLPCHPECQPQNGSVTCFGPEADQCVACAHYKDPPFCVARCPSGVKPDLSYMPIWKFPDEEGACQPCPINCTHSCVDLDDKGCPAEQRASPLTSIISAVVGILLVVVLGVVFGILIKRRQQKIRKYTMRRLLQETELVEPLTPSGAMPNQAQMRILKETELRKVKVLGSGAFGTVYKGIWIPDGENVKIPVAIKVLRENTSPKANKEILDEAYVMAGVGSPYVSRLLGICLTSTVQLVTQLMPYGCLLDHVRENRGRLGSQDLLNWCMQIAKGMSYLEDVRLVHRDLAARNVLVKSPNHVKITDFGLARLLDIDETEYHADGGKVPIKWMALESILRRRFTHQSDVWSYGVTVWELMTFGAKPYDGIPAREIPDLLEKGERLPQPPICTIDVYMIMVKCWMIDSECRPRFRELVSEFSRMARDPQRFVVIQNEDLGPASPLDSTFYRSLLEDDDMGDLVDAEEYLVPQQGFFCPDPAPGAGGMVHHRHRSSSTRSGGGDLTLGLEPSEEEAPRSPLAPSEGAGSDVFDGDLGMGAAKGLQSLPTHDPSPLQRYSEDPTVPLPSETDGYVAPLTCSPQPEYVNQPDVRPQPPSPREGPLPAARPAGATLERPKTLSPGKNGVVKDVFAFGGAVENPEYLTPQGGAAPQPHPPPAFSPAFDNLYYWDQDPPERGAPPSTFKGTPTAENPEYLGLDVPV

[4] = reduced viability of SK-BR-3 breast cancer cells – cell-based, 24 h, human, pilot screen (AID 572;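 active = viability at or below 10% of carrier control in both of two separate runs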;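 note: compound exposure lasted between 18 and 24 h rather than exactly 24 h; 100% = carrier-treated control wells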); details: SK-BR-3 viability, CellTiter-Glo luminescence, at 10 µM, stronger effect = lower value
[5] = HUVEC growth inhibition – cell-based, human, primary screen (AID 575;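 active = viability at or below 30% in both replicate assays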;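 note: 100% = median of untreated cell wells with 0.1% DMSO on each plate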); details: HUVEC proliferation, CellTiter-Glo luminescence, 72 h; at 10 µM; stronger effect = lower value
[6] = H69AR cell proliferation blockers – human, duplicate replicates, primary screen (AID 580;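 active = viability at or under a set limit in both replicates, limit being median viability minus 3 SD, cut at about 48% in these data, passing the limit was not always enough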;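 note: 100% = mean luminescence of untreated wells and 0% = no signal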); details: H69AR lung tumor cells viability, ATP luminescence, 72 h; at 10 µM; stronger effect = lower value
[7] = MRP1 drug-resistance reversers in H69AR cells – cell-based, doxorubicin co-treatment, pilot screen (AID 601;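 active = viability loss from added drug above about 55%, and viability with drug at most 40%, in both replicates, limit read from the data, passing the limit was not always enough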); details: CellTiter-Glo, 72 h, at 10 µM; for differential viability (reversal): stronger effect = higher value
[8] = yeast transport mutant growth inhibition pilot in 384-well plates, post-Golgi transport modulator project (AID 636; in the data active = inhibition above about 31%); details: absorbance 615 nm, about 18 h, stronger effect = higher value
[9] = growth suppression of yeast trafficking mutant, preliminary HTS, modulators of trafficking downstream of Golgi apparatus project, 1536-format plate, OD 615 nm (AID 637; in the data active = inhibition above about 30%); details: yeast transport mutant growth, absorbance 615 nm, 18 h; stronger effect = higher value
[10] = S. cerevisiae growth inhibition in permissive medium (OD615), pilot counter-assay for S. cerevisiae lifespan shortening project, permissive growth control (AID 705;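 active = growth inhibition above 25% in both replicates, a cutoff set 3 SD above the mean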); details: OD615, 24 h, at 10 µM, stronger effect = higher value
[11] = S. cerevisiae growth inhibition in restrictive medium, OD615, pilot screen, restrictive growth control, yeast lifespan reduction project (AID 706;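 active = growth inhibition above a set limit, 3 SD over mean compound inhibition, in both replicates, cut at about 43% in these data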;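 note: modified DeaD lifespan yeast strain shifted to restrictive glucose medium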); details: OD615, 48 h, at 10 µM, stronger effect = higher value
[12] = doxorubicin toxicity protection in MRP-1 cells – H69AR cells, CellTiter-Glo, duplicate, MRP-1 activator project, pilot screen (AID 807;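 active = viability increase at or above a cutoff of the median across tested compounds plus 3 SD, cut at about 8.5% in these data, passing the limit was not always enough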;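 note: compound pretreatment 18-22 h then 72 h combined with doxorubicin; 0% = doxorubicin alone and 100% = vehicle without doxorubicin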); details: H69AR viability with doxorubicin, CellTiter-Glo luminescence; at 10 µM; stronger effect = higher value
[13] = viability of HCT116 without oncogenic beta-catenin – human colon tumor cells, pilot screen (AID 823;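 active = cell viability at or below a set limit in both duplicate runs, the limit being the all-compound median minus 4 SD, cut at about 23% in these data, passing the limit was not always enough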;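 note: 0% = wells killed by 20 µM Hyamine and 100% = untreated DMSO cell wells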); details: HCT116 beta-catenin knockout viability, CellTiter-Glo, 60 h; at 10 µM; stronger effect = lower value
[14] = RAM pathway blockade in budding yeast – dse1pr::URA3 reporter, 5-FOA selection, pilot screen (AID 869);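 note: 0% = DMSO wells with no growth and 100% = 10 µM 1-NA-PP1 with full growth; RAM network block rescues cells from 5-FOA so hits raise OD615 growth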; details: S. cerevisiae dse1pr::URA3 5-FOA growth, OD615, 2 d, at 10 µM, stronger effect = higher value
[15] = RAM signaling pathway blockade in yeast – S. cerevisiae, Pdr1DBD-CYC8 efflux-inhibited sensitized strain, primary screen (AID 1298;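 active = RAM network inhibition above 8.4% in each of two replicates, 3 SD over the compound average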;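 note: 0% = DMSO untreated cells without growth and 100% = 10 µM 1-NA-PP1 full growth; higher means more yeast growth rescued from 5-FOA killing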); details: S. cerevisiae cbk1-as DSE1-URA3 strain, 5-FOA growth OD615, 2 d; at 50 µM; stronger effect = higher value
[16] = viability of PTEN-null HCT116 cells – cell-based, HCT116 clonal line, CellTiter-Glo, pilot screen (AID 824;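 active = viability at or below 27.92% in each of two runs, the all-compound median minus 4 SD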;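 note: 0% = 20 µM Hyamine control and 100% = vehicle cell control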); details: HCT116 PTEN-deleted viability, 60 h, at 10 µM, stronger effect = lower value
[17] = H69AR cells + 2 uM doxorubicin, measured here: viability with 2 uM doxorubicin, stronger effect = lower value
[18] = H69AR cells, compound alone cytotoxicity

Compound	inhibition [1]	viability [2]	Her2 level [3]	viability [4]	viability [5]	viability [6]	differential viability (reversal) ([7]; H69AR cells + 2 uM doxorubicin)	viability [7, 17]	viability [7, 18]	inhibition [8]	inhibition [9]	growth inhibition [10]	growth inhibition [11]	viability increase [12]	viability [13]	inhibition [14]	RAM network inhibition [15]	viability [16]
COc1ccc(C2SCC(=O)Nc3c2c(=O)[nH]n3C2CCCCCC2)cc1OC (centres undefined)	6% (inactive)	124%	89% (inactive)	124% (inactive)	105% (inactive)	91.3% (inactive)	7.54% (inactive)	83.8%	91.3%	-5.6% (inactive)	4.1% (inactive)	-18.6% (inactive)	-6.19% (inactive)	-4.42% (inactive)	92.4% (inactive)	0.915% (inactive)	1.3% (inactive)	–
Cc1nc2ccccc2c(=O)n1-c1ccc(F)cc1	0% (inactive)	104%	90% (inactive)	104% (inactive)	93.6% (inactive)	96.1% (inactive)	11.5% (inactive)	84.6%	96.1%	-5.32% (inactive)	1.5% (inactive)	-2.1% (inactive)	4.13% (inactive)	-0.87% (inactive)	97.7% (inactive)	1.44% (inactive)	1.29% (inactive)	100% (inactive)
O=C(O)c1cc2ccccc2oc1=O	–	–	–	–	–	–	–	–	–	–	–	-21.9% (inactive)	-5.03% (inactive)	-0.27% (inactive)	103% (inactive)	1.08% (inactive)	1.06% (inactive)	99.6% (inactive)
CP(C)(=O)CCC(=O)O	0% (inactive)	101%	105% (inactive)	101% (inactive)	81.4% (inactive)	100% (inactive)	18.2% (inactive)	82.1%	100%	-4.94% (inactive)	3.44% (inactive)	-18% (inactive)	-19.2% (inactive)	0.16% (inactive)	101% (inactive)	0.42% (inactive)	2.22% (inactive)	98.1% (inactive)
CCCCn1c(C)c(C(=O)OCC)c2c(CN3CCOCC3)c(O)ccc21	2% (inactive)	110%	92.5% (inactive)	110% (inactive)	58.5% (inactive)	73.3% (inactive)	-6.07% (inactive)	79.4%	73.3%	-4.34% (inactive)	4.33% (inactive)	-15.6% (inactive)	-9.74% (inactive)	-6.39% (inactive)	68.3% (inactive)	-0.155% (inactive)	2.5% (inactive)	72.6% (inactive)
O=c1c2ccccc2nc(-c2cccs2)n1-c1cnccn1	–	–	–	–	–	–	–	–	–	–	–	-10.5% (inactive)	-2.03% (inactive)	-1.4% (inactive)	99.7% (inactive)	2.33% (inactive)	2.35% (inactive)	96.3% (inactive)
COc1ccc(OC)c(N2C(=O)NC(=O)C(CCc3ccncc3)(CCc3ccncc3)C2=O)c1	0% (inactive)	105%	112% (inactive)	105% (inactive)	91% (inactive)	82.8% (inactive)	-8.92% (inactive)	91.7%	82.8%	0.79% (inactive)	11.3% (inactive)	-15.9% (inactive)	-9.8% (inactive)	-1.85% (inactive)	94.8% (inactive)	2.2% (inactive)	0.12% (inactive)	94.2% (inactive)
Cc1ccc(CC2C(=O)N(C)C(=O)N(C)C2=O)s1	0% (inactive)	106%	119% (inactive)	106% (inactive)	82.8% (inactive)	95.4% (inactive)	7.06% (inactive)	88.3%	95.4%	-3.77% (inactive)	-1.67% (inactive)	-2.9% (inactive)	3.58% (inactive)	0.21% (inactive)	100% (inactive)	-0.01% (inactive)	4.4% (inactive)	99.6% (inactive)
C[C@H]1CCCC(=O)CCC/C=C/c2cc(O)cc(O)c2C(=O)O1	0% (inactive)	98.5%	16% (active)	98.5% (inactive)	–	38.4% (active)	-57.4% (inactive)	95.8%	38.4%	-3.47% (inactive)	1.15% (inactive)	-12.9% (inactive)	-14.8% (inactive)	-6.31% (inactive)	65.3% (inactive)	2.21% (inactive)	4.86% (inactive)	66.5% (inactive)
O=C(O)C1CSC(c2cccnc2)N1 (centres undefined)	–	–	–	–	–	–	–	–	–	–	–	-3.98% (inactive)	-8.32% (inactive)	-1.05% (inactive)	99.3% (inactive)	3.04% (inactive)	2.35% (inactive)	106% (inactive)
COc1ccccc1/C=C1/C(=N/O)C2CCN1CC2	0% (inactive)	104%	102% (inactive)	104% (inactive)	109% (inactive)	104% (inactive)	8.7% (inactive)	95%	104%	-2.34% (inactive)	0% (inactive)	-14.3% (inactive)	-13.2% (inactive)	-1.4% (inactive)	99.8% (inactive)	0.7% (inactive)	6.29% (inactive)	99.4% (inactive)
CCOc1ccc(-n2c(O)c(C=Nc3ccc(N4CCOCC4)cc3)c(=O)[nH]c2=O)cc1	–	–	–	–	–	–	–	–	–	–	–	-8.12% (inactive)	-10.6% (inactive)	-3.19% (inactive)	97.8% (inactive)	0.445% (inactive)	5.35% (inactive)	103% (inactive)
CN1CSC(=S)N(C)C1	–	–	–	–	–	–	–	–	–	–	–	51.5% (active)	63.5% (active)	-7.69% (inactive)	13.9% (active)	-0.745% (inactive)	-1.87% (inactive)	19.6% (active)
CCCC(C)C1C(C#N)=C(N)Oc2c1c(=O)oc1ccccc21 (centres undefined)	4% (inactive)	116%	106% (inactive)	116% (inactive)	66.8% (inactive)	67.7% (inactive)	-11.5% (inactive)	79.2%	67.7%	-2.21% (inactive)	-0.33% (inactive)	-16.8% (inactive)	-20.1% (inactive)	-5.21% (inactive)	91.6% (inactive)	3.74% (inactive)	8.16% (inactive)	97% (inactive)
O=C(c1cccs1)C1CN2CCC1CC2 (centres undefined)	0% (inactive)	89.5%	122% (inactive)	89.5% (inactive)	94.3% (inactive)	106% (inactive)	13.5% (inactive)	92.8%	106%	0.65% (inactive)	-4.33% (inactive)	-13.4% (inactive)	-12.2% (inactive)	-0.68% (inactive)	97.3% (inactive)	0.375% (inactive)	5.95% (inactive)	103% (inactive)
C=Cn1ccnc1P(=S)(c1ccn(C)c1)c1nccn1C=C	–	–	–	–	–	–	–	–	–	–	–	-2.8% (inactive)	18.6% (inactive)	0.29% (inactive)	100% (inactive)	0.94% (inactive)	1.45% (inactive)	99.2% (inactive)
CCOc1ccc(-n2c(CC)nc3ccccc3c2=O)cc1	–	–	–	–	–	–	–	–	–	–	–	-2.47% (inactive)	-8.86% (inactive)	-1.18% (inactive)	88% (inactive)	1.81% (inactive)	3.89% (inactive)	89.8% (inactive)
CC12CN3CC(C)(CN(C1)C3c1cccnc1)C2=O (centres undefined)	–	–	–	–	–	–	–	–	–	–	–	-9.24% (inactive)	7.5% (inactive)	-0.3% (inactive)	103% (inactive)	1.14% (inactive)	9% (inactive)	100% (inactive)
O/N=C1\CCC2CN(C3CCCCC3)CC2C1 (centres undefined)	–	–	–	–	–	–	–	–	–	–	–	8.11% (inactive)	-1.4% (inactive)	-1.85% (inactive)	109% (inactive)	0.775% (inactive)	0.94% (inactive)	97.9% (inactive)
CCCOC(=O)COc1cc(C)cc2oc(=O)c3c(c12)CCC3	–	–	–	–	–	–	–	–	–	–	–	-10.1% (inactive)	-13.8% (inactive)	1.68% (inactive)	88% (inactive)	1.03% (inactive)	4.39% (inactive)	86.1% (inactive)
c1ccc2sc(C3CCCNC3)nc2c1 (centres undefined)	–	–	–	–	–	–	–	–	–	–	–	-10.6% (inactive)	-19.7% (inactive)	-1.16% (inactive)	97.6% (inactive)	2.33% (inactive)	0.56% (inactive)	97.4% (inactive)
COc1cccc(OCC(=O)N2CCN(C)CC2)c1	–	–	–	–	–	–	–	–	–	–	–	5.64% (inactive)	11.5% (inactive)	0.31% (inactive)	99.8% (inactive)	0.505% (inactive)	0.31% (inactive)	102% (inactive)
CN(C)C(=O)Oc1ccc(C(=O)c2ccccc2)cc1	–	–	–	–	–	–	–	–	–	–	–	-2.66% (inactive)	5.16% (inactive)	1.59% (inactive)	101% (inactive)	0.43% (inactive)	0.92% (inactive)	95.1% (inactive)
Cc1ccc(-n2nc(C)c3c2NC(=O)CSC3c2ccc3c(c2)OCO3)cc1 (centres undefined)	–	–	–	–	–	–	–	–	–	–	–	-3.05% (inactive)	2.3% (inactive)	0.35% (inactive)	89.9% (inactive)	0.385% (inactive)	1.16% (inactive)	96.3% (inactive)
Cn1c(O)c(C=NCCOc2ccc(Cl)cc2)c(=O)n(C)c1=O	–	–	–	–	–	–	–	–	–	–	–	4% (inactive)	0.245% (inactive)	2.29% (inactive)	93.2% (inactive)	1.06% (inactive)	4.1% (inactive)	93.7% (inactive)
CCOc1ccccc1C1SCC(=O)Nc2c1c(=O)[nH]n2C(CC)CC (centres undefined)	–	–	–	–	–	–	–	–	–	–	–	-3.42% (inactive)	-8.7% (inactive)	-0.06% (inactive)	93.5% (inactive)	1.07% (inactive)	0.37% (inactive)	93.3% (inactive)
COc1cc(CC2C(=O)N(C)C(=O)N(C)C2=O)ccc1OCc1ccccc1	–	–	–	–	–	–	–	–	–	–	–	-12.6% (inactive)	-5.52% (inactive)	0.67% (inactive)	96.9% (inactive)	0.87% (inactive)	5.72% (inactive)	95.8% (inactive)
O=C(NC1(C(F)(F)F)Oc2ccccc2O1)N1CCC2(CC1)OCCO2	–	–	–	–	–	–	–	–	–	–	–	-4.29% (inactive)	1.45% (inactive)	-5.11% (inactive)	51.5% (inactive)	0.465% (inactive)	0.45% (inactive)	79.8% (inactive)
